This passage reports displacement results from PubChem BioAssay AID583 (Sanford-Burnham Center for Chemical Genomics, 2007).

The structures appear in SMILES notation. Values joined by “and” are separate entries in the source; they are usually repeats but may differ in a detail not shown here. Identical values can stand only once. In all, about 140,000 compounds went through this assay and about 80 (0.06%) were called active. Cut-off read from the data, not from the text of the source: active = displacement above about 50%; inactive = the rest. Only a selection was taken, and actives are over-represented in it overall. The source holds several records for some structures; these can differ, active in one and inactive in another.

Heat shock 70 kDa protein 1A (Homo sapiens), sequence (P0DMV8 whole entry, looked up): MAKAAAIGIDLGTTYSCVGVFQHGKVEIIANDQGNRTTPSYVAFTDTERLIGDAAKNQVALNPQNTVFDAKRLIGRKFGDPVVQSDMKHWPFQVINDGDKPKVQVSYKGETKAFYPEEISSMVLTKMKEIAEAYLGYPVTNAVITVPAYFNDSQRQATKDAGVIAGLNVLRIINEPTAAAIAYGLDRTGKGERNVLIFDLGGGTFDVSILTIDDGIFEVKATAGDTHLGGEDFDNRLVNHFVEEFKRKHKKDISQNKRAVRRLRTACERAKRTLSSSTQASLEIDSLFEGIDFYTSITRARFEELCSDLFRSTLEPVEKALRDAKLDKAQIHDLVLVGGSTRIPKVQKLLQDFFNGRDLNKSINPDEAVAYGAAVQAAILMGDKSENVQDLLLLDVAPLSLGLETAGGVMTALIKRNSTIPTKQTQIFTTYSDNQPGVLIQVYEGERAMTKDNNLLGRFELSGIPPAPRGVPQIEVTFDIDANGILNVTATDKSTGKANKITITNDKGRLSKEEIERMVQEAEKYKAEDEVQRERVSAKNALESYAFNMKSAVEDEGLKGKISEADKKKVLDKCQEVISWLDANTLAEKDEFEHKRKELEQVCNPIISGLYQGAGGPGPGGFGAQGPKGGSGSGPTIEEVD

The test concerns the target Heat shock 70 kDa protein 1A (Homo sapiens) (UniProt P0DMV8). As to the kind of experiment: small molecules displacing fluorescent ligand from Hsp70 – biochemical, fluorescence polarization, primary screen (AID 583).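 Note: plate controls were vehicle for no effect and reference ligand for full effect.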 The note with it: Hsp70 fluorescence polarization probe displacement, mP; at 20 µM; stronger effect = higher value. (Fluorescence polarisation rises when a labelled molecule tumbles more slowly, as on binding a larger partner.)
With `Nc1cc(S(=O)(=O)O)cc2cccc(S(=O)(=O)O)c12`, the displacement is 4.7% (inactive). The result for `CCn1cc(Br)c(C(=O)Nc2ccc(OC)cc2)n1` reads 8.2% (inactive); that for `Cc1ccc(-c2cc(C(=O)N/N=C/c3cccc([N+](=O)[O-])c3)[nH]n2)cc1`, 78.2% (active). Take `N#Cc1c2c(c(NCCCN3CCOCC3)n3c1nc1ccccc13)CCC2`: the displacement was 3.4% (inactive). With `COc1cccc(OCCOc2c(Cl)cc(/C=C3/SC(=S)NC3=O)cc2OC)c1` the figure was 0.2% (inactive); with `Cc1ccc(C)c(S(=O)(=O)Nc2ccc3sc(C)nc3c2)c1`, -3.2% (inactive); with `CC(C)c1c(O)nc(SCC(=O)Nc2ccc3c(c2)CCC3)[nH]c1=O`, 1.5% (inactive).

As for `COc1ccc(C(=O)Nc2ccc(S(=O)(=O)NC(C)=O)cc2)cc1[N+](=O)[O-]`, the displacement was 3.6% (inactive). Regarding `CCN1CCN(P2(=O)C=C(c3ccccc3)OC(c3ccccc3)=C2)CC1`, the displacement was 1.1% (inactive). With `COc1cc(/C=C2/SC(=S)NC2=O)cc(Cl)c1OCc1ccccc1F` the figure was -0.4% (inactive); with `Cc1cccc(OCC(=O)N2CCN(C(=O)c3cccs3)CC2)c1`, -2.2% (inactive); with `CC(Sc1ccc2nnc(-c3ccc(F)cc3)n2n1)C(=O)O` (configuration not stated), -5.3% (inactive). The result for `O=C1NC(=S)N/C1=C\c1ccc(-c2cc([N+](=O)[O-])ccc2Br)o1` reads 51.2% (active); that for `Cn1c(O)c(/C=C2/C=CC=N2)c(=O)n(-c2ccccc2)c1=S`, 53% (active). The result for `COc1cccc(C2NC(=O)NC(C)=C2C(=O)OCCc2ccccc2)c1OC` (configuration not stated) reads -3% (inactive); that for `O=C(NCc1ccc2c(c1)OCO2)C1COc2ccccc2O1` (configuration not stated), 3.3% (inactive).

For the compound `CC1=C(C)CC2C(=O)N(c3ccc(Br)cc3)C(=O)C2C1` (configuration not stated), the displacement is 4.3% (inactive). The result for `CCCOc1c(Cl)cc(/C=C2/SC(=S)NC2=O)cc1OC` reads 1.3% (inactive). With `O=C(CCn1nnc2ccccc2c1=O)NCC1CCC(C(=O)O)CC1` (configuration not stated), the displacement was 2% (inactive). On to `O=C(c1ccc(N2CCN(C(=O)c3ccccc3F)CC2)cc1)c1cccc(F)c1`, for which the displacement was -2.9% (inactive). The result for `N#Cc1c(NC(=O)CCN2C(=O)c3ccccc3C2=O)sc2c1CCCC2` reads 72.6% (active); that for `O=C1S/C(=C\c2cccs2)C(=O)N1c1cccc(Cl)c1`, -1.3% (inactive). With `O=C(Cn1ncc2c1-c1ccccc1OC2)Nc1nc2ccccc2s1` the figure was 0% (inactive); with `CCCCOc1ccc(N2C(=O)C3CC(C)=C(C)CC3C2=O)cc1` (configuration not stated), 0.2% (inactive); with `N#C/C(=C\c1ccc(-c2cccc(Cl)c2Cl)o1)C(=O)NCc1ccco1`, -2.5% (inactive). The result for `CCOC(=O)c1[nH]cnc1C(=O)Nc1ccccc1` reads 0% (inactive); that for `COc1cc(/C=C2/SC(=S)NC2=O)cc(Cl)c1OCc1cccc2ccccc12`, 99.9% (active). As to `C=CCN1C(=O)/C(=C\c2ccc([N+](=O)[O-])o2)C(=O)NC1=S`, the displacement was 95.9% (active). With `COc1ccc(NC(=O)Cn2nc(C)c3ccccc3c2=O)cc1` the figure was -1% (inactive); with `COC(=O)c1cc(C#N)c(SCc2ccccc2)nc1C`, -5% (inactive). Consider `Cc1c(Cl)cccc1N=C1NC(=O)/C(=C/c2ccc(O)c([N+](=O)[O-])c2)S1`, for which the displacement is 13.2% (inactive). Turning to `CC1CCCCN1c1nnc(N)s1` (configuration not stated), the displacement was 0.6% (inactive). `O=C(O)c1cccc(N2C(=O)CCC2=O)c1`: the displacement was 3.8% (inactive).

`CCc1ccccc1NC(=O)CN(c1ccc(OC)c(Cl)c1)S(C)(=O)=O`: the displacement is -3.3% (inactive). Regarding `COc1ccc2c(c1)C1C=CCC1C(C(=O)O)N2` (configuration not stated), the displacement is 31.6% (inactive). With `O=C1c2ccccc2C(=O)N1/N=C/c1ccc(O)cc1O` the figure was -1.5% (inactive). With `O=C1NC(=O)N(c2ccc(Br)cc2)C(=O)/C1=C/c1ccco1` the figure was 54% (active). With `CCOC(=O)c1ccc(N2N=C(C)/C(=C/C=C/c3ccco3)C2=O)cc1` the figure was 0.7% (inactive).

As for `O=C(c1ccc(N2CCN(C(=O)c3ccccc3)CC2)cc1)c1cccc(F)c1`, the displacement is -1.2% (inactive).

For the compound `CCOc1cc(/C=C2/SC(=S)NC2=O)cc(Cl)c1OCc1ccc(Cl)cc1Cl`, the displacement was 4.9% (inactive). On to `Cc1ccc(C)n1-c1ccccc1C(=O)O`, for which the displacement was 92.7% (active). The result for `C/C(=N\NC(=O)c1cc(-c2cccc([N+](=O)[O-])c2)n[nH]1)c1ccccc1O` reads -0.9% (inactive). With `O=C(N/N=C/c1cccc([N+](=O)[O-])c1)c1cc(-c2ccc(Cl)cc2)n[nH]1` the figure was 4.6% (inactive). As to `CC(C)(C)NC(=O)CN1CCC(O)(c2ccc3c(c2)OCO3)CC1`, the displacement was 5.2% (inactive). The result for `Cc1nc(=O)c(-c2ccccc2)c(C)n1-c1ccccc1C(=O)O` reads 6.5% (inactive). With `CCOC(=O)c1[nH]cnc1C(=O)Nc1ccccn1` the figure was -29.4% (inactive) and -2.5% (inactive); with `CCOC(=O)C(=O)Nc1ccc(C(N)=O)cc1`, -0.8% (inactive); with `CC1(C)OC(=O)C(=Cc2ccc(I)o2)C(=O)O1`, 97.3% (active). With `Oc1[nH]c2ccccc2c1N=Nc1nc(-c2ccccc2)c2cc(Br)ccc2n1` the figure was -0.1% (inactive).

Turning to `CCOc1ccc(N2C(=O)/C(=C/c3ccc(N(CC)CC)o3)C(=O)NC2=S)cc1`, the displacement is -73.8% (inactive). The result for `O=c1ccc(Oc2nc(N3CCOCC3)nc(N3CCOCC3)n2)nn1-c1ccccc1` reads 6.5% (inactive); that for `NC1=NC(=O)/C(=C/c2ccc(-c3cc([N+](=O)[O-])ccc3Cl)o2)S1`, 75.9% (active); that for `NC1=NC(=O)/C(=C/c2ccc(-c3ccc([N+](=O)[O-])cc3Br)o2)S1`, 44.5% (inactive). As for `O=C1c2cccc3cccc(c23)C(=O)N1c1ccc2c(c1)OCO2`, the displacement was -2.6% (inactive). With `O=C(O)CCCCCN1C(=O)/C(=C/c2cccc(F)c2)SC1=S` the figure was -1.8% (inactive).

Consider `Cc1ccc(C)n1-c1cc(C(=O)O)ccc1Cl`, for which the displacement is 89.5% (active). The result for `COc1cc(C(=O)O)c(-n2c(C)ccc2C)cc1OC` reads 6.6% (inactive). The result for `CCOc1cc(CNn2cnnc2)cc(Br)c1OCC(=O)NC1CCCCC1` reads 5.5% (inactive). Consider `COC(=O)COc1ccc(/C=C2\C(=O)NC(=S)N(c3ccc(F)cc3)C2=O)cc1OC`, for which the displacement is 2.8% (inactive). With `Cc1ccc2c(c1)C1C=CCC1C(C(=O)O)N2` (configuration not stated) the figure was 38.6% (inactive); with `Nc1ccc(S(=O)(=O)O)c2cccc(O)c12`, 34.1% (inactive) and 73.7% (active); with `Cc1cc(C)n(Cc2ccc(C(=O)O)cc2)n1`, -8.4% (inactive).
